POLI inh: inhibitors of human DNA polymerase iota; 390,000 tested, 1% active; Potency, µM (highest dose often 115 µM), for inactives: at the highest dose activity, negative = inhibition, most hits filed as inhibitors; Pol iota fluorescent replication assay, 10 min; Q9UNA4; further: potency means the concentration at half of the fitted maximal effect
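Pol iota at 10 nM preincubated 15 min with compounds at room temperature; reaction started with fluorescent substrate, 50 nM final. Fluorescence read kinetically at 0 and 10 min; buffer-only wells as negative control.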
GLS inhibitor: blocks human kidney-isoform glutaminase activity; AID 624170; GLS enzymatic activity, qHTS titration; 410,000 tested, 0.21% active; Potency, µM (titrated, usually from 45.5 µM), for inactives: at the highest dose activity change, negative = inhibition, most hits filed as inhibitors; further: potency means the concentration at half of the fitted maximal effect; on the % scale 0 is the no-effect control and ±100 the full control effect
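hKGA in 45 mM KH2PO4 pH 8.2, 0.02% Tween-20 with pin-transferred compounds; 1 mM L-glutamine (stock) plus glutamate oxidase/HRP/Amplex Red coupling added. Fluorescence read initially and after 30 min at RT.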
Pol eta inh-1: blocks human DNA polymerase eta activity; recombinant Pol eta, fluorescent DNA replication assay; Potency, µM (series often up to 114 µM), without a hit: at the top dose activity change, negative = inhibition, hits mostly inhibitors; 390,000 tested, 1.2% active; AID 588591; further: potency means the concentration at half of the fitted maximal effect; on the % scale 0 is the no-effect control and ±100 the full control effect
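Pol eta (10 nM) was preincubated with compounds for 15 min at room temperature, after which fluorescent replication substrate (50 nM final) was added to start the reaction. Fluorescence was read kinetically at 0 and 10 min.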
Pol kappa inh-1: blocks human DNA polymerase kappa activity; purified Pol kappa, fluorescent DNA synthesis assay, 10 min; 400,000 tested, 0.53% active; Q9UBT6; Potency, µM (titrated, usually from 107 µM), for the others: top-dose activity, negative = inhibition, hits mostly inhibitors; further: potency means the concentration at half of the fitted maximal effect; on the % scale 0 is the no-effect control and ±100 the full control effect
Target sequence (Q9UBT6 whole entry, looked up): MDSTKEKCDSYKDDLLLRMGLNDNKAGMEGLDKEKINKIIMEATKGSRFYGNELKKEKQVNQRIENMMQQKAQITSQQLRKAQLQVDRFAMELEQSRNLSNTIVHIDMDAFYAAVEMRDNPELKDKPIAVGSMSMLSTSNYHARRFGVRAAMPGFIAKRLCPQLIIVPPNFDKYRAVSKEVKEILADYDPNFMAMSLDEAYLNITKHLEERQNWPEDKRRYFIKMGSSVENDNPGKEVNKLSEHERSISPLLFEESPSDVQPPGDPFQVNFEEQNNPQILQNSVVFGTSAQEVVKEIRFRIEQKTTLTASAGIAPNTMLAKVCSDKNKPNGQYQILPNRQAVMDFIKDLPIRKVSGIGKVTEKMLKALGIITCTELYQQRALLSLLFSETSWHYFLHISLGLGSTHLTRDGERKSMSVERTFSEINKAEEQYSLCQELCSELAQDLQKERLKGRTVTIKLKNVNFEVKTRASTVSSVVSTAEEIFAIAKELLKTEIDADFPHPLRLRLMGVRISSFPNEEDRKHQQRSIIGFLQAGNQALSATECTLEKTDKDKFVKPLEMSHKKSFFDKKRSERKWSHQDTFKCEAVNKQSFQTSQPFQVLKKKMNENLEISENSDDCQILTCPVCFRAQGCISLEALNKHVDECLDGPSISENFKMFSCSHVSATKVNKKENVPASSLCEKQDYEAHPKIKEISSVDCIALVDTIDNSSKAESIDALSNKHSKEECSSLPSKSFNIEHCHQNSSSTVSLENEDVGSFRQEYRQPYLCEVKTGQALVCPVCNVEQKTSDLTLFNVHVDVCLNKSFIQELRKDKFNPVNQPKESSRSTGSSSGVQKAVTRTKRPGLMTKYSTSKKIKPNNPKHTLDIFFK
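Activity was followed as the change in fluorescence between reads at 0 and 10 min after starting the reaction with 50 nM substrate. Beforehand, 10 nM polymerase had been preincubated with compound for 15 min at room temperature.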
APEX1 inh: APE1 (human) endonuclease inhibition. P27695. AID 2517. 350,000 tested, 0.35% active. Potency, µM (top dose mostly 65.8 µM), without a hit: at the highest dose activity change, negative = inhibition, hits mostly inhibitors. recombinant APE1, TAMRA/BHQ-2 abasic DNA cleavage fluorescence;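 further: potency means the concentration at half of the fitted maximal effect; plate controls were vehicle for no effect and reference inhibitor for full effect; nearly all actives have a fitted effect of over 55% in size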
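Measures dequenching upon AP-site incision of a 5'-TAMRA/3'-BHQ-2 THF-containing duplex, 50 nM; human APE1 0.75 nM after 15 min room-temperature exposure to compound; kinetic three-point read at one-minute spacing.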
Pol beta inh: inhibitors of human DNA polymerase beta. AID 485314. Pol beta primer extension/strand displacement, fluorescence kinetic. P06746. Potency, µM (top dose mostly 114 µM), for the others: at the highest dose activity change, negative = inhibition, most hits filed as inhibitors. 340,000 tested, 1.3% active; further: potency means the concentration at half of the fitted maximal effect; on the % scale 0 is the no-effect control and ±100 the full control effect
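Human Pol beta at 10 nM; strand-displacement substrate 50 nM final. Compound exposure 15 min at room temperature before start, reaction 10 min at room temperature.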
BAZ2B confirm: confirmation of human BAZ2B bromodomain inhibitors | AID 588809 | Potency, µM, hits mostly inhibitors | 25 tested, 100% active | AlphaScreen BAZ2B / biotin-H3K14Ac peptide displacement | shares compounds with Pol kappa inh-1; calls by dose curve
AlphaScreen ctr: counter-screen for BAZ2B inhibitors: AlphaScreen signal interference. shares compounds with Pol kappa inh-1. AlphaScreen biotin-His6 peptide bead counterscreen, signal decrease. Potency, µM (doses to about 57.1 µM), without a hit: top-dose activity change, negative = inhibition, most hits filed as inhibitors. 25 tested, under 10 active. AID 588859;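 active means clear concentration-dependent signal drop in the bead assay lacking the target, so a primary-screen artifact; inconclusive means weak, partial or single-dose response; inactive means no response, so a real primary hit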
PGK validate: TbPGK inhibition, hit validation; AID 686980; Potency, µM (doses to about 57.5 µM), inactives show at the highest dose activity change, negative = inhibition, hits mostly inhibitors; 500 tested, 79% active; TbPGK coupled GAPDH assay, Kinase-Glo luminescence; shares compounds with Pol kappa inh-1; further: potency means the concentration at half of the fitted maximal effect; on the % scale 0 is the no-effect control and ±100 the full control effect; nearly all actives have a fitted effect of over 65% in size
POLI cherry-pick: Confirm cherry-picked inhibitors of human polymerase iota | shares compounds with Pol kappa inh-1 | Pol iota primer extension, TAMRA/BHQ fluorescence | Potency, µM, usual class: inhibitors | 1,500 tested, 77% active | AID 720496; further: potency means the concentration at half of the fitted maximal effect
GALK inh confirm: confirmation of human galactokinase (GALK) inhibitors; shares compounds with Pol eta inh-1; AID 2015; 150 tested, 70% active; purified GALK, Kinase-Glo ATP depletion luminescence; Potency, µM (series often up to 115 µM), for inactives: at the highest dose activity, negative = inhibition, most hits filed as inhibitors
Redox cycling: generates H2O2 by redox cycling, flagging GALK artifacts. shares compounds with Pol eta inh-1. Phenol red-HRP H2O2 redox cycling, absorbance 600 nm. Potency, µM (doses to about 115 µM), without a hit: at the highest dose activity change, negative = H2O2 signal, usual class: inhibitors. 150 tested, 40% active. AID 2035
HEK293 viability: counter-screen for GALK inhibitors: HEK293 cell cytotoxicity; shares compounds with Pol eta inh-1; HEK-293 viability, ATP luminescence (CellTiter-Glo), 24/48 h; Potency, µM (top dose mostly 46.1 µM), inactives show at the top dose activity change, negative = cytotoxicity, hits mostly inhibitors; 170 tested, 10% active; further: potency means the concentration at half of the fitted maximal effect; on the % scale 0 is the no-effect control and ±100 the full control effect
Pol kappa inh-2: Pol kappa (human) inhibition, cherry-pick confirmation; 920 tested, 76% active; Potency, µM, hits mostly inhibitors; purified Pol-kappa, fluorescent strand-displacement substrate; shares compounds with Pol eta inh-1; further: potency means the concentration at half of the fitted maximal effect
Pol eta inh-2: Pol eta (human) inhibition, cherry-pick confirmation | shares compounds with Pol eta inh-1 | Pol eta primer extension, TAMRA/BHQ fluorescence, 10 min | Potency, µM, most hits filed as inhibitors | 2,600 tested, 64% active | AID 720502; further: potency means the concentration at half of the fitted maximal effect
The depositor's hits bear a star; u = inconclusive; x = no result shown; ! = a repeat was not active; [ ] = dose if it differs, or a comment. Compounds with a hit are over-represented: about 2.4% of the library has one in this group of screens. Unless noted, the call rests on the fitted dose curve; in most records, active means well fitted curve in the direction sought with a large enough effect; inconclusive means small, poorly fitted or top-dose-only effect, or another doubt; inactive means no such curve, though single readings can be large; an effect the other way counts as inactive or inconclusive.

SMILES | POLI inh | GLS inhibitor | Pol eta inh-1 | Pol kappa inh-1 | APEX1 inh | Pol beta inh | POLI cherry-pick | Pol eta inh-2 | others
O=c1cc(OCc2ccccc2)cc[nH]1 | 53% | 0% | -19% | 4% | 11% | x | x | x | BAZ2B confirm=2.2*;AlphaScreen ctr=10µM*
CC(C)N=C(NC(C)C)N1CC1 | x | -8% | -5% | x | x | x | x | x
CCCCC1(CCC)C(=O)NC(=S)NC1=O | -3% | 2% | -4% | -14% | x | x | x | x
CCSc1nnc(NC(=O)c2cccn(Cc3ccc(Cl)cc3)c2=O)s1 | 17% | 1% | -2% | 0%[60.1 µM] | x | 13% | x | x
C=C(C)C(=O)Nc1cccc(C2=NOC3(C2)C[C@@H](C(N)=O)N(C(=O)/C(C)=C/C)C3)c1 (some centres undefined) | 35µM* | u | 2.5µM* | 20µM* | -10% | 1.4µM* | 30* | 6.7* | BAZ2B confirm=4*;AlphaScreen ctr=-10%;PGK validate=u;Pol kappa inh-2=8.4*
COCC#CCN1CCCCC1c1cccnc1 (centres undefined) | x | x | x | x | -2% | x | x | x
CCOc1ccc(NC(=O)c2c(C)nn(Cc3ccccc3)c2Cl)cc1 | 25% | 1% | -17% | 4% | -2% | 28%[57.1 µM] | x | x
Cn1ncnc2c(=O)n(C)c(=O)nc1-2 | -72% | -9% | 0.71µM* | 5% | u | u | 5.3* | 5.4* | PGK validate=1.5µM*;GALK inh confirm=1.1µM*;Redox cycling=0.6µM*;HEK293 viability=3.1µM*
CSc1nc(N)c(N=Nc2ccc([As](=O)(O)O)cc2)c(=O)[nH]1 | 8.9µM* | -1% | 50µM* | -24% | -5% | 35µM* | 42* | 76*
N/C(=N\N=C/c1ccc(-c2ccc(O)c(C(=O)O)c2)o1)N[N+](=O)[O-] | 3.5µM* | -21% | 4.5µM* | 8.9µM* | 7.9µM* | 3.5µM* | 3* | 4.3* | PGK validate=6.5µM*;Pol kappa inh-2=3*
Cc1ccc(-c2nc3c(=O)n(C)c(=O)nc-3n(C)n2)cc1 | -123% | x | x | -22% | x | x | 1.7* | 0.85*
COc1ccc(OC)c(N2C(=O)NC(=O)/C(=C\c3ccc([N+](=O)[O-])s3)C2=O)c1 | 20µM* | 10µM* | u | 35µM* | u | 25µM* | x | 27*
Clc1cccc(C2NCCc3[nH]cnc32)c1 (centres undefined) | 2% | 6% | -23% | -2% | 0% | 2% | x | x
Cc1ccc(N2C(=O)NC(=O)/C(=C/c3cnn(-c4ccc(C)cc4)c3)C2=O)cc1 | 3% | -14% | 8% | -19% | 1% | 36% | x | x
CC(C)C[C@H](NC(=O)CNC(=O)[C@H](CCC(N)=O)NC(=O)[C@H](Cc1ccc(O)cc1)NC(=O)[C@@H](NC(=O)[C@H](Cc1ccc(O)cc1)NC(=O)CNC(=O)[C@@H](N)CCCN=C(N)N)C(C)C)C(=O)O | x | x | x | -4%[60.1 µM] | -2% | x | x | x
Cc1cccc(N2C(=O)/C(=C/c3ccc(N4CCN(C)CC4)o3)C(=O)NC2=S)c1C | u | u | 20µM* | u | -12% | -2% | 60* | 30* | Pol kappa inh-2=8.4*
CN1C(=O)NC(=O)/C(=C/c2ccc([N+](=O)[O-])o2)C1=O | u | 119% | 3.5µM* | 22µM* | u | 32µM* | 6* | 4.3* | PGK validate=2.6µM*
COc1ccc(N=Nc2c(O)[nH]c(=S)[nH]c2=O)cc1 | 78% | 16% | -20% | -5% | 0% | -27% | x | x
c1ccc2c(CCNCc3ccc4c(c3)OCO4)c[nH]c2c1 | 5% | 19% | -6% | -7% | 5% | -20% | x | x
COC(=O)C(O)(c1ccc(NC(=O)c2ccccc2)cc1)C(F)(F)F (centres undefined) | 28% | 1% | -25% | -2% | -1% | 1% | x | x
Cc1ccc(N2C(=O)NC(=O)/C(=C/c3ccoc3)C2=O)cc1 | 7.9µM* | 9% | 3.2µM* | 22µM* | 1.6µM* | u | 12* | 17* | PGK validate=0.92µM*
CN(C)[C@@H]1C(=O)C(C(N)=O)=C(O)[C@@]2(O)C(=O)C3=C(O)c4c(O)cccc4[C@@](C)(O)C3[C@H](O)C12 (some centres undefined) | 13µM* | 10µM*! | 32µM*! | 8.9µM*! | -39% | x | u | x
Cc1cc2c(C(C)C)c(O)c(O)c(C=O)c2c(O)c1-c1c(C)cc2c(C(C)C)c(O)c(O)c(C=O)c2c1O | 2.5µM* | u | x | 11µM* | 25µM*! | 0.56µM* | x | x | GALK inh confirm=24µM*;Redox cycling=-9%;HEK293 viability=6%
Cc1cc(/C=C2\C(=O)NC(=O)N(c3ccccc3F)C2=O)c(C)n1-c1cc(C(=O)O)cc(C(=O)O)c1 | u | 5µM* | 3.2µM* | u | 11µM* | 10µM* | 19* | 7.6* | PGK validate=u
